# From PubChem
# Shiga toxin inh: inhibitors of Shiga toxin in Vero cells. 290,000 compounds, 9.2% hits. inhibition, % at 38.7 µM. Vero cells, Shiga toxin protein synthesis inhibition reporter. AID 2315; in the data active means inhibition mostly above about 28%, no sharp cut-off; inactive means mostly below about 43%; further: 0% is about no effect
# Pf growth 48h: P. falciparum growth inhibition at 48 hours (one generation). P. falciparum luciferase growth in erythrocytes, 48 h. Potency, µM (series often up to 28.7 µM), inactives show top-dose activity change, negative = inhibition, actives largely listed as inhibitors. 310,000 compounds, 5.9% hits. AID 504832; further: potency means the concentration at half of the fitted maximal effect; on the % scale 0 is the no-effect control and ±100 the full control effect
#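 Growth was read as firefly luciferase luminescence after a 48 h, 37 C, 5% CO2 exposure of compounds to reporter-bearing P. falciparum cultures (0.1% parasitemia, 2% hematocrit final) in Albumax-supplemented RPMI 1640.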
# Pf growth 96h: P. falciparum growth inhibition at 96 hours; P. falciparum luciferase reporter growth, 96 h; Potency, µM (top dose mostly 28.7 µM), for the others: top-dose activity change, negative = inhibition, usual class: inhibitors; 320,000 compounds, 6.9% hits; AID 504834; further: potency means the concentration at half of the fitted maximal effect; on the % scale 0 is the no-effect control and ±100 the full control effect
#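 96 h incubation, 37 C, 5% CO2, of luciferase-reporter P. falciparum-infected RBCs (2% hematocrit, 0.05% parasitemia final) with test compounds; endpoint luminescence.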
# Cycloheximide cs: counter-screen for Shiga toxin inhibitors: cycloheximide protein synthesis inhibition | 300,000 compounds, 12% hits | cell reporter, cycloheximide protein synthesis inhibition counterscreen | AID 2314 | max response, %; in the data active means max response mostly above about 13%, no sharp cut-off; inactive means mostly below about 14%; further: read at 38.3 µM for the half of the compounds with a filed dose; 0% is about no effect
# NS1 inh: blocks influenza NS1 protein function; Potency, µM (highest dose often 46.1 µM), without a hit: at the highest dose activity, positive = more growth; 270,000 compounds, 0.4% hits; calls by dose curve; further: potency means the concentration at half of the fitted maximal effect; actives are rising curves; nearly all actives have a fitted effect of over 50% in size
#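 Compounds were scored for reversing the slow growth caused by influenza A NS1 in S. cerevisiae, measured by optical density at 600 nm. Assay medium contained 2% galactose at pH 6.0; NS1-free yeast of the same strain were the positive control.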
# Active calls of the source: *; i = inactive; ? = inconclusive; . = no result given; + = active, no number. Hits are enriched below; roughly 21% of the tested compounds scored in any of these assays. Unless noted, the call rests on the fitted dose curve; in most records, active means well fitted inhibition curve with a large enough effect; inconclusive means small, poorly fitted or top-dose-only effect, or another doubt; inactive means no such curve, though single readings can be large or run the other way.
SMILES,Shiga toxin inh,Pf growth 48h,Pf growth 96h,Cycloheximide cs,NS1 inh
CCOc1cc(C2NCc3ccccc3-n3cccc32)ccc1OC (configuration not stated),-6,?,23%,-4,1%
COc1cccc(C2C3=C(N=c4s/c(=C\c5ccccc5O)c(=O)n42)c2ccccc2CC3)c1OC (configuration not stated),20,1.9µM*,2.9µM*,-2,.
Cc1ccc(C)c(Nc2ccc(C(=O)NCCc3ccccc3)cn2)c1,14,?,55%,22*,-20%
Cc1ccccc1NC(=O)N(C(C)C)C(C)C,-15,.,9.3µM*,-4,1%
O=C1C(Cl)=C(N2CCCCCC2)C(=O)N1c1ccccc1Cl,3,9%,10%,9,-3%
O=C1C(C=NCCCn2ccnc2)=C(O)c2ccccc21,.,.,.,.,1%
CC(C)(C)c1cc(C(=O)NNC(=O)Nc2ccccc2)n(Cc2ccccc2)n1,-2,5.2µM*,9.3µM*,0,0%
Cc1cccc(-n2nc(C)cc2N)c1,-8,66%,117%,13,12%
CCCCn1c(N)c(C(=O)OCCOC)c2nc3ccccc3nc21,-16,?,?,1,-4%
CCOc1ccc(NC(=O)CCC(=O)Nc2nnc(CC)s2)cc1,0,-11%,-29%,-2,-7%
Cn1c2ccccc2c2cc(C(=O)OCC(=O)N3CC(=O)Nc4ccccc43)sc21,-4,4.1µM*,2%,-2,-37%
COc1ccccc1Cn1c(/C=C/c2ccccc2)nc2ccccc21,87*,?,?,74*,-26%
CCOC(=O)c1ccc2[nH]c3c(c2c1)CCCC3,87*,30%,?,51*,-32%
C(=N\Nc1nc2ccccc2[nH]1)/c1ccc2ncccc2c1,58*,0.15µM*,?,58*,-2%
C=CCNC(=O)c1ccccc1NS(=O)(=O)c1ccccc1,10,-7%,9.3µM*,-2,11%
CCOC(=O)C1=C(CN2CCN(C(=O)c3ccco3)CC2)NC(=O)NC1c1ccc(Cl)cc1 (configuration not stated),-16,3.7µM*,?,7,-17%
O=C1C(C=NC2CC2)=C(O)c2ccccc21,57*,.,13µM*,37*,-24%
FC(F)(F)c1ccc(N=Cc2sc(N3CCOCC3)nc2-c2ccccc2)cc1,-5,41%,65%,0,11%
O=C(CSc1nc2ncccc2[nH]1)Nc1ccccc1-c1ccccc1,-5,-29%,?,-5,-2%
O=C(CCS(=O)(=O)c1ccccc1)Nc1nc2cc3c(cc2s1)OCO3,55,1%,-23%,34*,-8%
O=C(/C=C/c1ccco1)NCC1OCCc2ccccc21 (configuration not stated),17,8%,20%,-1,-3%
C=C(C)CC1(NC(C)c2ccccc2)CCCCC1 (configuration not stated),-6,0%,-7%,-6,7%
Cn1ccnc1SCC(=O)Nc1nc2ccccc2s1,72*,48%,178%,34*,-5%
COc1ccc(Nc2sc(C(=O)c3ccc(Cl)cc3)c(N)c2C(=O)Nc2ccccc2OC)cc1,-18,10µM*,.,-1,0%
CCCCn1cnc2cc(NCc3ccncc3)ccc21,1,0%,160%,7,-6%
SMILES,Shiga toxin inh,Pf growth 48h,Pf growth 96h,Cycloheximide cs,NS1 inh
Cc1cccc(NS(=O)(=O)c2cccc(C(=O)NCC3(N4CCCCC4)CCCCC3)c2)c1,.,6.6µM*,8.3µM*,.,.
CC1(C)CC(=O)C2=C(C1)Oc1nc3ccccc3cc1C2C(C#N)C#N (configuration not stated),-3,0.66µM*,-1%,-1,-4%
COc1ccc(Nc2nc(C)c(-c3ccccc3)s2)cc1,82*,12%,?,59*,-18%
CC1(C)CC(=O)/C(=C(/O)CCCN2C(=O)c3ccccc3C2=O)C(=NC(C)(C)C)C1,-6,-23%,-31%,0,.
COC(=O)CCSCC(=O)N1N=C(c2ccc(OC)cc2)CC1c1cccc(OC)c1OC (configuration not stated),-17,-25%,1%,-4,.
O=C(NC1CCCC1)c1cccc2c1C(=O)c1ccc(/C=C/c3ccccc3)cc1S2(=O)=O,.,?,1.9µM*,.,.
Nc1c(C(=O)OC2CCCCC2)c2nc3ccccc3nc2n1CC1CCCO1 (configuration not stated),9,?,13µM*,-3,-124%
CCOc1cc2c(cc1OCC)-n1cccc1C(c1cc(OC)ccc1F)NC2 (configuration not stated),-7,?,2.9µM*,-5,-32%
N#CC1(NC(=O)CN2c3cccc4cccc(c34)S2(=O)=O)CCCCC1,.,-8%,?,.,.
O=C(Nc1cccnc1)c1cccc(S(=O)(=O)N2CCCCC2)c1,-12,-22%,-17%,-2,-3%
CC1CCN(CCNC(=O)C2CCCN(c3ncnc4c3nc3n4CCCCC3)C2)CC1 (configuration not stated),-6,-8%,2.9µM*,2,-16%
COC(=O)Cc1c(C)c2ccc(OCC(=O)N3CCC(C)CC3)c(C)c2oc1=O,26,?,?,-1,-16%
CC(C)N(C(=S)Nc1cccc(S(=O)(=O)N(C)C)c1)c1ccccc1,-7,-1%,8%,-2,-2%
COc1ccc(NC(=O)c2onc(C)c2Cl)cc1,89*,124%,252%,40*,-1%
COCCC1CCCCN1C(=O)c1cc(COc2cccc(C(C)=O)c2)on1 (configuration not stated),76*,-2%,5%,34*,-16%
CC1=C(C(=O)Nc2ccc([N+](=O)[O-])cc2)C(c2cccc(C(F)(F)F)c2)NC(=S)N1c1ccccc1 (configuration not stated),-14,13µM*,.,1,27%
CCOc1ccc(C(=O)Nc2cccc(C)n2)cc1,25,146%,114%,25*,-9%
CCOc1nc(SCCOc2ccc(C)cc2)nc(N(C)C)n1,14,9.3µM*,?,-2,-25%
CCCCNS(=O)(=O)NC(=O)C1=C(N2CCCC2)COC1=O,.,40%,45%,.,.
COc1ccc(O)c(CN2CCN(CCCc3ccccc3)C(CCO)C2)c1 (configuration not stated),-3,?,?,4,2%
CCCc1cc(=O)n2[nH]c(-c3ccc(Br)cc3)cc2n1,14*,49%,?,38*,-14%
COc1ccc(C(=O)CSc2nnc(-c3ccco3)n2C)cc1,8,-18%,.,-1,-8%
O=C(COC(=O)[C@H](Cc1ccccc1)NC(=O)c1cccs1)NC1CCCCC1,5,20%,60%,9,-27%
O=C(NCCCO)c1cc2c(cn1)[nH]c1ccccc12,43,63%,69%,27*,-2%
COc1ccc(S(=O)(=O)N2CCCCCC2)cc1NC(=O)Cc1ccccc1F,-1,?,?,-1,10%
